Source: PubChem BioAssay (Tox21)
“And” between values parts separate entries of the source, which are not always exact repeats. Identical values can stand only once. Records with an inconclusive call do not appear. The source holds several records for some structures; these can differ, active in one and inactive in another. The source made the active and inactive calls. Unless noted, calls come from the whole dose curve; as a rule, active = well fitted curve in the direction sought with a large enough effect in the repeat runs; inconclusive = weak or mixed curves; inactive = no such curve, though single readings can be large; an effect the other way counts as inactive or inconclusive.

Assays:
[1] = qHTS assay for small molecules that induce genotoxicity in human embryonic kidney cells expressing luciferase-tagged ATAD5 (AID 651632); note: nearly all actives have a fitted effect of over 15% in size
In short: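 Reporter cells (HEK293T) express luciferase-tagged ATAD5, a protein that accumulates after DNA damage. Treat 16 hr at 37C/5% CO2, add Amplite, wait 30 min at RT, and read luminescence.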

[2] = qHTS assay for small molecule agonists of the p53 signaling pathway - cell viability (AID 651633; calls by dose curve; note: nearly all actives have a fitted effect of over 30% in size; note: potency is the fitted concentration of half-maximal effect)
In short: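 p53RE-bla cells were treated with compound for 16 hours at 37 C. Cytotoxicity was then measured as CellTiter-Glo luminescence after 30 min at room temperature.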

[3] = qHTS assay for small molecules that induce genotoxicity in human embryonic kidney cells expressing luciferase-tagged ATAD5 - cell viability (AID 651634; calls by dose curve; note: nearly all actives have a fitted effect of over 25% in size; note: potency is the fitted concentration of half-maximal effect)
In short: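 Seeding of 2,000 HEK293T ATAD5-luciferase cells per well preceded pin-tool compound transfer. Plates sat 15.5 hr at 37C under 5% CO2, then fluorescence was read after 30 min with CellTiter-Fluor.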

[4] = qHTS assay for small molecule disruptors of the mitochondrial membrane potential - cell viability (AID 720634; calls by dose curve; note: nearly all actives have a fitted effect of over 20% in size; note: potency is the fitted concentration of half-maximal effect)
In short: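 Measuring cytotoxicity alongside mitochondrial potential, the screen quantified ATP by luminescence in HepG2 cells after 1 hr compound incubation and a 30 min room-temperature CellTiter-Glo step.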

[5] = qHTS assay for small molecule disruptors of the mitochondrial membrane potential (AID 720635); note: potency is the fitted concentration of half-maximal effect
In short: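 HepG2 cells exposed to compound 1 hr at 37C, then Mito-MPS dye 30 min. Ratio read of aggregate (540/590 nm) versus monomer (490/535 nm) fluorescence.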

[6] = qHTS assay to test for compound auto fluorescence at 590 nm (red) in HepG2 cells (AID 720674)
In short: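 Seeding: 2,000 HepG2 cells/well, MEM/10% FBS, overnight 37 C. Dosing: compound vs DMSO. Incubation: 1 hr, 37 C, 5% CO2. Read: fluorescence 540 ex/590 em, Rose Bengal sodium as red reference.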

[7] = qHTS assay to test for compound auto fluorescence at 535 nm (green) in HepG2 cells (AID 720675)
[8] = qHTS assay to test for compound auto fluorescence at 460 nm (blue) in HEK293 cells (AID 720678)
In short: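 Blue read-out at excitation 405 nm and emission 460 nm follows overnight compound exposure of HEK293 cells at 37C in 5% CO2. Activity is given as auto fluorescence equivalency to triamterene.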

[9] = qHTS assay to test for compound auto fluorescence at 590 nm (red) in HEK293 cells (AID 720679)
In short: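 Red channel, Ex/Em 540/590nm; signal expressed as equivalency to Rose Bengal sodium. HEK293, 2,000 cells/well, 10% dialyzed FBS; 23 nL compound pinned after 4-5 hr attachment; overnight 37C/5% CO2 before reading.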

[10] = qHTS assay to test for compound auto fluorescence at 535 nm (green) in HEK293 cells (AID 720680)
[11] = qHTS assay to test for compound auto fluorescence at 460 nm (blue) in HEK293 cell free culture (AID 720681)
In short: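 Compounds were added to cell-free DMEM with 10% FBS and fluorescence read directly. The blue channel used 405 nm excitation and 460 nm emission, with triamterene as the reference fluorophore.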

[12] = qHTS assay to test for compound auto fluorescence at 535 nm (green) in HEK293 cell free culture (AID 720682)
In short: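 DMEM + 10% FBS, cell-free; cpd or DMSO pinned in; Ex485/Em535 read; output as fluorescein-equivalent signal.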

[13] = qHTS assay to test for compound auto fluorescence at 590 nm (red) in HEK293 cell free culture (AID 720683)
In short: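 Cell-free wells of DMEM with 10% FBS received compound, and intrinsic fluorescence was read at excitation/emission 540/590 nm. Values expressed as equivalence to Rose Bengal sodium.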

[14] = qHTS assay to test for compound auto fluorescence at 590 nm (red) in HepG2 cell free culture (AID 720684)
In short: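 Compounds are added to culture medium (MEM, 10% FBS) lacking cells, then fluorescence is read at excitation 540 nm, emission 590 nm, with Rose Bengal sodium as the equivalency standard.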

[15] = qHTS assay to test for compound auto fluorescence at 460 nm (blue) in HepG2 cell free culture (AID 720685)
In short: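 Compound (23 nL) or DMSO pinned into cell-free MEM with 10% FBS; blue fluorescence read at 405/460 nm excitation/emission, expressed as auto-fluorescence equivalency to triamterene.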

[16] = qHTS assay to test for compound auto fluorescence at 535 nm (green) in HepG2 cell free culture (AID 720686)
[17] = qHTS assay to test for compound auto fluorescence at 460 nm (blue) in HepG2 cells (AID 720687)
In short: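 HepG2 cells in MEM with 10% FBS, attached overnight at 37 C, were exposed to compound or DMSO for 1 hr at 37 C, 5% CO2. Blue fluorescence was read at 405/460 nm, with triamterene as reference fluorophore.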

[18] = target: Glucocorticoid receptor (Homo sapiens) (UniProt P04150); assay: qHTS assay to identify small molecule agonists of the glucocorticoid receptor (GR) signaling pathway (AID 720691; active = well fitted activation curve with a large enough effect in the signal ratio in the repeat runs, not every such curve was filed as active; the % refers to the signal ratio)
In short: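 Reporter read-out: fluorescence intensity following 2 h room-temperature LiveBLAzer B/G FRET substrate loading. Prior step: GR-bla HeLa cells held 4 h, then treated 18 h at 37 C.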

[19] = qHTS assay to identify small molecule antagonists of the glucocorticoid receptor (GR) signaling pathway - cell viability counter screen (AID 720693); note: nearly all actives have a fitted effect of over 55% in size
[20] = qHTS assay for small molecule agonists of the p53 signaling pathway (AID 651631; calls by dose curve; note: nearly all actives have a fitted effect of over 15% in size; note: potency is the fitted concentration of half-maximal effect)
In short: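 Testing took place in human colorectal HCT-116 cells with stable p53RE-driven beta-lactamase. After 16 h of compound exposure at 37 °C, a FRET substrate was added and fluorescence recorded 2 h later.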

Measured: Potency
% is set by controls: 0 for no effect and ±100 for the full control effect.

Chain of Glucocorticoid receptor (Homo sapiens) (P04150 whole entry, looked up): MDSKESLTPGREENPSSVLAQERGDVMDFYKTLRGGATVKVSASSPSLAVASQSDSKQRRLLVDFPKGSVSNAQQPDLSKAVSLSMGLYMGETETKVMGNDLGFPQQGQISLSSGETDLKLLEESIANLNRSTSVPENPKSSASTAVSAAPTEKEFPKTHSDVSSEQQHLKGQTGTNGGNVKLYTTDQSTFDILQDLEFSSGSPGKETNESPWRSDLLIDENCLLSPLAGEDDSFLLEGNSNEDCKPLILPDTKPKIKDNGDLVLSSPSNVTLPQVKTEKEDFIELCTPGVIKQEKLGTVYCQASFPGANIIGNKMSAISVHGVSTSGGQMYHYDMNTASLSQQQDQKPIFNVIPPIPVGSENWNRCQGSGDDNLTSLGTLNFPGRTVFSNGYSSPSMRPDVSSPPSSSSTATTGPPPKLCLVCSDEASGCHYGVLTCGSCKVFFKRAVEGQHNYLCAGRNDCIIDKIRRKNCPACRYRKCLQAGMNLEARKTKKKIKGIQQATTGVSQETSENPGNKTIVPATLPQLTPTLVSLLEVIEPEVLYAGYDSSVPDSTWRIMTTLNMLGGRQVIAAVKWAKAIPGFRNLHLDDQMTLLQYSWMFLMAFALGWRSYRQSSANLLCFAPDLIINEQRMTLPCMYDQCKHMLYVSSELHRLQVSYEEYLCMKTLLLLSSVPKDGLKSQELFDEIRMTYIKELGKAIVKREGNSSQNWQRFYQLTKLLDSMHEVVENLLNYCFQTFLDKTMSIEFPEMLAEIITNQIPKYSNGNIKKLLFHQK

Nc1ccc(Cl)cc1
not listed: [20]
inactive: all other assays above

Oc1ccccc1-c1ccccc1
active: [5] 21.7 µM [middle of 4 runs]
not listed: [18]
inactive: all other assays above

N#CS
not listed: [1]
inactive: all other assays above

CCOP(=S)(OCC)Oc1ccc2c(C)c(Cl)c(=O)oc2c1
inactive and 24.3 µM (active): [4]
active: [5] 19.5 µM and 61.1 µM
not listed: [1]
inactive: all other assays above

C[N+](C)(C)Cc1ccccc1
not listed: [20]
inactive: all other assays above

Cc1cc(Cl)ccc1N
not listed: [20]
inactive: all other assays above

COP(=O)(OC)C(O)C(Cl)(Cl)Cl (centres undefined)
inactive: all assays above

CC[N+]1(C)CCCC1
not listed: [20]
inactive: all other assays above

C[C@]12CCC(=O)C=C1CC[C@@H]1[C@@H]2CC[C@]2(C)C(=O)CC[C@@H]12
not listed: [18]
inactive: all other assays above

CNC
not listed: [1] | [3]
inactive: all other assays above

O=[N+]([O-])c1ccccc1O
inactive: all assays above

CCCC[n+]1cccc(C)c1
inactive: all assays above

Nc1ccc(-c2ccc(N)c(Cl)c2)cc1Cl
active: [20] 9.74 µM and 12.8 µM and 21.7 µM | [3] 54.8 µM and 57 µM and 54.5 µM | [4] 27.4 µM and 50.8 µM and 34.4 µM | [5] 5.48 µM and 16.1 µM and 8.63 µM
54.8 µM (active) and inactive: [2]
not listed: [18]
inactive: all other assays above

OCCOc1ccccc1
inactive: all assays above
